What was measured:
Test in all cases: yeast three-hybrid, YBZ-1, SC-Leu-His + 0.5 mM 3-AT, 4 days
Details in all cases: tags: N-Gal4 AD-HA kept; label: inside an RPR1-promoter hybrid RNA with tandem MS2 sites; ssRNA
PUM1 PUF domain R6-DWE = target: T1, PUM1 PUF domain R6-DWE (Homo sapiens, UniProt Q14671 828-1176, N1043D;Y1044W;Q1047E)
T1 sequence: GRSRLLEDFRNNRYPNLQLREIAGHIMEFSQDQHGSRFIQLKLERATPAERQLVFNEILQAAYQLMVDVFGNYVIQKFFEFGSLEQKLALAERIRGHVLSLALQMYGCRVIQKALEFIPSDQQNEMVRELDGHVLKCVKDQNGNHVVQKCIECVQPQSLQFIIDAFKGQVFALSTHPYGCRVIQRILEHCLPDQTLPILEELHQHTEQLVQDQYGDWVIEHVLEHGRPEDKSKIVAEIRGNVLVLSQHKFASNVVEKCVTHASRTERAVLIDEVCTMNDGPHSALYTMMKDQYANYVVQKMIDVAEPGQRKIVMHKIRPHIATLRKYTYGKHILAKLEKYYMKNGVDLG
In short: (§1)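 The interaction score is the log change in variant frequency from input to selection. Scores were computed in log2 with a pseudocount of 1 for absent variants, using Illumina sequencing of PCR-amplified repeat regions. The input came from four days on SC-Leu and the selection from four days on SC-Leu-His + 0.5 mM 3-AT. The cells were strain YBZ-1 (LexA–MS2 coat fusion, HIS3 reporter) co-expressing Pumilio-1 PUF domain libraries and matching RNA elements from a centromeric plasmid.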

PUM1 PUF domain R5-QVI = PUM1 PUF domain R5-QVI (Homo sapiens, UniProt Q14671 828-1176, C1007Q;R1008V;Q1011I)
In short: as §1

PUM1 PUF domain R5-RMC = PUM1 PUF domain R5-RMC (Homo sapiens, UniProt Q14671 828-1176, C1007R;R1008M;Q1011C)
In short: as §1

PUM1 PUF domain R5-PRD = PUM1 PUF domain R5-PRD (Homo sapiens, UniProt Q14671 828-1176, C1007P;Q1011D)
In short: as §1

PUM1 PUF domain R5-TAR = PUM1 PUF domain R5-TAR (Homo sapiens, UniProt Q14671 828-1176, C1007T;R1008A;Q1011R)
In short: as §1

PUM1 PUF domain R4-WGT = PUM1 PUF domain R4-WGT (Homo sapiens, UniProt Q14671 828-1176, N971W;H972G;Q975T)
In short: as §1

PUM1 PUF domain R3-GFL = PUM1 PUF domain R3-GFL (Homo sapiens, UniProt Q14671 828-1176, C935G;R936F;Q939L)
In short: as §1

PUM1 PUF domain R2-AWY = PUM1 PUF domain R2-AWY (Homo sapiens, UniProt Q14671 828-1176, N899A;Y900W;Q903Y)
In short: as §1

PUM1 PUF domain R3-VYD = PUM1 PUF domain R3-VYD (Homo sapiens, UniProt Q14671 828-1176, C935V;R936Y;Q939D)
In short: as §1

PUM1 PUF domain R5-AFY = PUM1 PUF domain R5-AFY (Homo sapiens, UniProt Q14671 828-1176, C1007A;R1008F;Q1011Y)
In short: as §1

GGCUAGAACUAGUGGAUCCCCCGGCGCCCGGCGGCUCGAGCCCGGGUAAGUGAAAAUAGUCUGCAUGCCGCCGGGCGCCAUGCCUGCAGGUCGACUCUAGAAAACAUG
binding signal (PUM1 PUF domain R6-DWE): 2.98 log2 enrichment (interaction score)

GGCUAGAACUAGUGGAUCCCCCGGCGCCCGGCGGCUCGAGCCCGGGUAAGUGUGAAUAGUCUGCAUGCCGCCGGGCGCCAUGCCUGCAGGUCGACUCUAGAAAACAUG
binding signal (PUM1 PUF domain R5-QVI): 4.41 log2 enrichment (interaction score)

GGCUAGAACUAGUGGAUCCCCCGGCGCCCGGCGGCUCGAGCCCGGGUAAGUGUUAAUAGUCUGCAUGCCGCCGGGCGCCAUGCCUGCAGGUCGACUCUAGAAAACAUG
binding signal (PUM1 PUF domain R5-RMC): 3.38 log2 enrichment (interaction score)
binding signal (PUM1 PUF domain R5-PRD): 3.07 log2 enrichment (interaction score)
binding signal (PUM1 PUF domain R5-TAR): 1.21 log2 enrichment (interaction score)

GGCUAGAACUAGUGGAUCCCCCGGCGCCCGGCGGCUCGAGCCCGGGUAAGUGUACAUAGUCUGCAUGCCGCCGGGCGCCAUGCCUGCAGGUCGACUCUAGAAAACAUG
binding signal (PUM1 PUF domain R4-WGT): 2.69 log2 enrichment (interaction score)

GGCUAGAACUAGUGGAUCCCCCGGCGCCCGGCGGCUCGAGCCCGGGUAAGUGUAAUUAGUCUGCAUGCCGCCGGGCGCCAUGCCUGCAGGUCGACUCUAGAAAACAUG
binding signal (PUM1 PUF domain R3-GFL): 2.59 log2 enrichment (interaction score)

GGCUAGAACUAGUGGAUCCCCCGGCGCCCGGCGGCUCGAGCCCGGGUAAGUGUAUAUAGUCUGCAUGCCGCCGGGCGCCAUGCCUGCAGGUCGACUCUAGAAAACAUG
binding signal (PUM1 PUF domain R4-WGT): 4.02 log2 enrichment (interaction score)

GGCUAGAACUAGUGGAUCCCCCGGCGCCCGGCGGCUCGAGCCCGGGUAAGUGUAAAAAGUCUGCAUGCCGCCGGGCGCCAUGCCUGCAGGUCGACUCUAGAAAACAUG
binding signal (PUM1 PUF domain R2-AWY): 3.08 log2 enrichment (interaction score)

GGCUAGAACUAGUGGAUCCCCCGGCGCCCGGCGGCUCGAGCCCGGGUAAGUGUAAAUAGUCUGCAUGCCGCCGGGCGCCAUGCCUGCAGGUCGACUCUAGAAAACAUG
binding signal (PUM1 PUF domain R3-VYD): 6.46 log2 enrichment (interaction score)
binding signal (PUM1 PUF domain R3-GFL): 4.38 log2 enrichment (interaction score)
binding signal (PUM1 PUF domain R4-WGT): 3.43 log2 enrichment (interaction score)
binding signal (PUM1 PUF domain R5-PRD): 3.41 log2 enrichment (interaction score)
binding signal (PUM1 PUF domain R5-AFY): 2.38 log2 enrichment (interaction score)

GGCUAGAACUAGUGGAUCCCCCGGCGCCCGGCGGCUCGAGCCCGGGUAAGUGUCAAUAGUCUGCAUGCCGCCGGGCGCCAUGCCUGCAGGUCGACUCUAGAAAACAUG
binding signal (PUM1 PUF domain R5-RMC): 3.26 log2 enrichment (interaction score)
binding signal (PUM1 PUF domain R5-PRD): 2.8 log2 enrichment (interaction score)
binding signal (PUM1 PUF domain R5-TAR): 5.36 log2 enrichment (interaction score)

— publication PMC8384837, “Expanding the binding specificity for RNA recognition by a PUF domain”
